Assay outcomes deposited in PubChem BioAssay by several laboratories.
E-sel TNF inh: TNF alpha driven E-selectin expression inhibition. HUVEC TNFa-induced E-selectin immunofluorescence, high content. inhibition, % at 2 µM. hit rate 0.71% among 120,000. AID 1246;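 active = inhibition above the batch mean plus 3 SD, and confirmed as a hit on visual image review, cut at about 43% in these data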;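 note: 0% = TNF-stimulated DMSO wells and 100% = unstimulated control wells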
CYP2C9 inhib: blocks human cytochrome P450 2C9 | P11712 | inhibition, % at 5 µM | CYP2C9 Supersomes, luciferin-H conversion, luminescence | AID 777 | hit rate 20% among 96,000;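 active = blocking of liver enzyme CYP2C9 beyond about 50% at 5 µM, limit read from the data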
Target sequence (P11712 whole entry, looked up): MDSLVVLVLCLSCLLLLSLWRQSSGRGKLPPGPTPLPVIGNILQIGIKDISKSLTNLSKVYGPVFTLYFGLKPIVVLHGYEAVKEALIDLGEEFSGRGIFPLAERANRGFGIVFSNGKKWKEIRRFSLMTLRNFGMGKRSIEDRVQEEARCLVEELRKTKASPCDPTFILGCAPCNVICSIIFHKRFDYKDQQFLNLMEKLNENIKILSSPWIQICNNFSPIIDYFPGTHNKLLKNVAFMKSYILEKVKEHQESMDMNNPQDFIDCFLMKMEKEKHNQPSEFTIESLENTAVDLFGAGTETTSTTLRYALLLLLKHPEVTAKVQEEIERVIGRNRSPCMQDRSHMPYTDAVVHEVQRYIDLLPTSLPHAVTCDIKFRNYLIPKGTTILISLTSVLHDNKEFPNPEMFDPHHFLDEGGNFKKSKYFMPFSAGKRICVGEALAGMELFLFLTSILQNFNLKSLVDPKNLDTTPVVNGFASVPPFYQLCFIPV
CYP2C19 inh: blocks human cytochrome P450 2C19 | hit rate 21% among 96,000 | AID 778 | CYP2C19 Supersomes, luciferin-H EGE luminescence, 30 min | inhibition, % at 5 µM | P33261;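 active = CYP2C19 inhibition above a set limit at 5 µM in the primary screen, cut at about 50% in these data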;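 note: plate controls were negative control wells for no effect and 2.5 mM tranylcypromine positive control for full effect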
cytoskel mod: cytoskeleton assembly modification; HUVEC TNFa F-actin phalloidin imaging, high content; inhibition, % at 2 µM; AID 836; hit rate 0.18% among 91,000;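 active = inhibition above the batch mean plus 3 SD and confirmed as a hit by visual image inspection, cut at about 30% in these data, passing the limit was not always enough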
CYP2C9 act: CYP2C9 (human) activation | activation factor at 5 µM | recombinant CYP2C9, luciferin-H conversion, luminescence; stronger effect = higher value; factor 1 = untreated enzyme, 0 = blocked | AID 1024 | hit rate 1.4% among 96,000 | P11712;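 active = activation factor of 2 or more for CYP2C9 at a 5 µM dose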;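 note: 0 = sulfaphenazole-blocked wells and 1 = vehicle-only wells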
CYP2C19 activ: increases human CYP2C19 enzyme activity; recombinant CYP2C19, luciferin-H EGE luminescence; stronger effect = higher value; 0 = fully inhibited enzyme, 1 = untreated enzyme; activation factor at 5 µM; 96,000 tested, under 10 active;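 active = activation factor of at least 2 at 5 µM in the primary screen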;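 note: 0 = wells with 2.5 mM tranylcypromine and 1 = vehicle-only wells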
The depositor's hits bear a star; nt = no result shown. Only some compounds are listed: those with a hit (about 22% of all), similar ones and a draw of the others.

SMILES | E-sel TNF inh | CYP2C9 inhib | CYP2C19 inh | cytoskel mod | CYP2C9 act | CYP2C19 activ
CCN(c1ccccc1)S(=O)(=O)c1ccc(Cl)c(C(=O)NCCc2ccc(OC)cc2)c1 | 11.7 | nt | nt | nt | nt | nt
CCOC(=O)CSc1nnc(Cc2ccccc2)n1CC1CCCO1 (configuration not stated) | 5.7 | -5.0 | 14.3 | -32.7 | 1.1 | 0.9
Cc1cccc(N2CC(O)=C(c3nc4ccccc4n3C)C2=N)c1 | 17.3 | -5.5 | 10.2 | -16.8 | 1.1 | 0.9
O=C(Nc1ccc(C2CCCCC2)cc1)C1CCN(c2ncccn2)CC1 | nt | -14.2 | -4.5 | nt | 1.1 | 1
N#Cc1cnn(Cc2ccccc2)c1N | 17.0 | -9.3 | 10.6 | 1.3 | 1.1 | 0.9
CCc1c(C)sc2nc(C(C)C)nc(SCC(=O)N3CCc4ccccc4C3)c12 | 0.5 | 96.6* | 21.0 | 4.2 | 0 | 0.8
c1ccc(-c2nc(NCc3cccnc3)c3oc4ccccc4c3n2)cc1 | 9.7 | 57.7* | 35.3 | -6.4 | 0.4 | 0.6
Cc1ccc(N(CC(O)CON=C2c3ccccc3-c3ccccc32)S(C)(=O)=O)cc1 (configuration not stated) | 22.0 | 53.2* | 46.9 | 3.6 | 0.5 | 0.5
NC(=O)c1ccc(NC(=O)CSc2nnc(-c3ccccn3)n2N)cc1 | 6.8 | nt | nt | nt | nt | nt
CCN(CC)C(=O)C1CCCN(c2ccc([N+](=O)[O-])cc2/C=N/NC(=O)c2ccccc2)C1 (configuration not stated) | 12.0 | nt | nt | nt | nt | nt
CCCCCn1c(N2CCN(c3cccc(Cl)c3)CC2)nc2c1c(=O)[nH]c(=O)n2C | 12.6 | 96.1* | 82.5* | 36.7 | 0 | 0.2
Cc1ccc(C(=O)Nc2ccc(C)c(S(=O)(=O)Nc3ccccc3Cl)c2)s1 | 5.3 | nt | nt | nt | nt | nt
O=C(c1ccc(F)cc1)N1CCN(c2cc(N3CCCCC3)c(F)cc2[N+](=O)[O-])CC1 | -13.4 | 85.7* | 94.9* | -16.3 | 0.1 | 0.1
O=S(=O)(Nc1ccc2c(c1)oc1ccccc12)N1CCCC1 | -5.2 | 89.3* | 46.9 | -6.8 | 0.1 | 0.5
O=C(NCc1ccco1)c1ccc2c(=O)n(CC3CCCO3)c(=S)[nH]c2c1 (configuration not stated) | -18.0 | nt | nt | 1.3 | nt | nt
CCCC(=O)N(CCc1ccc(OC)cc1)Cc1nc2ccccc2c(=O)[nH]1 | 19.3 | 20.4 | 30.7 | nt | 0.8 | 0.7
COc1ccc(-c2nc(-c3ccc(Br)o3)no2)cc1OC | nt | 40.7 | -9.0 | -13.4 | 0.6 | 1.1
O=C1C(=C(O)c2ccccc2)C(=O)c2ccccc21 | nt | 44.0 | 1.2 | 0.5 | 0.6 | 1
CCOC(=O)Nc1cccc(Nc2ccccc2)c1 | -8.6 | 75.3* | 79.4* | -10.3 | 0.2 | 0.2
CC(C)CCN1CN(S(=O)(=O)c2cccs2)c2nc3ccccc3nc21 | 19.6 | 13.5 | 11.6 | -12.2 | 0.9 | 0.9
CCOc1ccc2nc(-c3ccccc3)nc(SCC(=O)Nc3ncc(C)s3)c2c1 | 9.5 | 4.4 | -2.6 | 17.3 | 1 | 1
O=C1OCCC1Sc1nc2ccccc2n1-c1ccccc1 (configuration not stated) | 11.9 | 66.5* | 69.2* | -9.0 | 0.3 | 0.3
O=C(c1cc2ccccc2o1)N1CCN=C1SCc1cccnc1 | nt | 51.7* | 30.3 | 67.2 | 0.5 | 0.7
CN1CCN(c2ccccc2NC(=O)c2ccc(OCc3ccccc3)cc2)CC1 | -6.7 | 39.8 | 48.0 | -19.8 | 0.6 | 0.5
CC(C(=O)OCc1nnc(-c2ccccc2)o1)N1C(=O)c2ccccc2C1=O (configuration not stated) | nt | 55.9* | 21.8 | nt | 0.4 | 0.8
SMILES | E-sel TNF inh | CYP2C9 inhib | CYP2C19 inh | cytoskel mod | CYP2C9 act | CYP2C19 activ
CCOC(=O)N1CCN(S(=O)(=O)c2ccc(C(=O)Nc3nc4c(s3)CC(C)CC4)cc2)CC1 (configuration not stated) | -5.8 | 6.0 | -8.0 | 14.9 | 0.9 | 1.1
COCCN1CN(S(=O)(=O)c2ccc(Cl)cc2)c2nc3ccccc3nc21 | 13.6 | 51.1* | 94.0* | nt | 0.5 | 0.1
COc1ccc(CCNC(=O)CSc2nc(-c3ccco3)cc(C(F)(F)F)n2)cc1 | nt | 68.9* | 57.9* | nt | 0.3 | 0.4
CCOc1cccc(NC(=O)CSc2nc(C)c3c(c2C#N)CCCC3)c1 | 3.5 | 16.0 | 14.4 | 8.7 | 0.8 | 0.9
O=C1CC(=C(c2ccccc2)c2ccccc2)C(=O)N1CCN1CCN(c2cccc(Cl)c2)CC1 | 28.6 | 20.3 | 11.6 | 12.4 | 0.8 | 0.9
COCCn1c(CN(C)Cc2ccccc2)nc2c1c(=O)n(C)c(=O)n2C | -1.1 | 46.8 | 11.3 | -6.8 | 0.5 | 0.9
COc1cccc(N2CCN(CC(=O)Nc3nc4c(s3)CC(C)CC4)CC2)c1 (configuration not stated) | nt | 53.1* | 39.9 | -8.2 | 0.5 | 0.6
COc1ccccc1N1CCN(C(=O)c2ccc(CS(=O)(=O)c3ccccc3OC)o2)CC1 | nt | 78.9* | 35.0 | nt | 0.2 | 0.7
O=C(Nc1ccc(Br)cc1F)C1CCCN(S(=O)(=O)c2cnc[nH]2)C1 (configuration not stated) | nt | 78.9* | 82.8* | -1.1 | 0.2 | 0.2
Cn1c(=O)c2c(nc(CN3CCN(Cc4ccccc4)CC3)n2Cc2ccc(F)cc2)n(C)c1=O | 1.4 | 20.8 | 14.4 | nt | 0.8 | 0.9
O=C(CSc1nc2ccccc2c(=O)n1-c1cccc(C(F)(F)F)c1)NC1CC1 | 15.3 | 31.7 | 51.0* | -2.9 | 0.7 | 0.5
